{"source": "PubChem BioAssay AID2284183", "about": "(EPA ToxCast)", "note": "Calls of active or inactive are those of the source. How the source made its calls: active means hit-call score of the fitted dose curve at least 0.9, where 1 is the maximum; inactive means score below 0.9.", "data": [{"target": "human Tachykinin Receptor NK2 Agonism, TACR2 (gene 6865) (UniProt P21452)", "sequence (P21452 whole entry, looked up)": "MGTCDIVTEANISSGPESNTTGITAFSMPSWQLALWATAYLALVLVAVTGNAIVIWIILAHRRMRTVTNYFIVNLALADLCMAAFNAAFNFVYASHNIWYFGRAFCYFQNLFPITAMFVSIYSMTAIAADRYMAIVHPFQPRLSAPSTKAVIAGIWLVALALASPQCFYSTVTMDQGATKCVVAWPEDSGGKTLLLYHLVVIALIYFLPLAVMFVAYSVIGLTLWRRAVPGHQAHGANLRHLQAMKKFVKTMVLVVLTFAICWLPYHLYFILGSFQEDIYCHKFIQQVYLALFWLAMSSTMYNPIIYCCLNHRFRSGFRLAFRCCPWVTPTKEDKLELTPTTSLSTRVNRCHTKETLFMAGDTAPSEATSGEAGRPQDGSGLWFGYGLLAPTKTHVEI", "experiment": "ERF_TW_GPCR_hTACR2: Eurofins (ERF) G Protein-Coupled Receptor (GPCR) Radioligand Binding LeadHunter Assay for human Tachykinin Receptor NK2 Agonism", "experimental": "ERF_TW_GPCR_hTACR2 is a biochemical, single-readout assay that uses extracted gene-proteins in a cell-free assay. Measurements were taken 1.5 hour after chemical dosing in a 96-well plate. See NK2 Human Tachykinin GPCR Binding (Antagonist Radioligand) Assay, Panlabs.ERF_TW_GPCR_hTACR2 is an assay component calculated from the ERF_TW_GPCR_hTACR2 assay. It is designed to measure radioligand binding using a type of binding reporter as detected by scintillation counting with radiometry technology.Data from the assay component ERF_TW_GPCR_hTACR2 was analyzed at the assay endpoint, ERF_TW_GPCR_hTACR2, in the positive analysis fitting direction relative to DMSO as the negative control and baseline of activity. Using a type of binding reporter, loss-of-signal activity can be used to understand changes in radioligand binding as they relate to gene TACR2. To generalize the intended target to other relatable targets, this assay endpoint is annotated to the gpcr intended target family, where the subfamily is tachykinin.\nHuman recombinant neurokinin NK2 receptor expressed in CHO-hNK2 cells are used to prepare membranes in modified HEPES buffer pH 7.4. A 5 ug aliquot of membrane is incubated with 0.02 nM [125I]-Neurokinin A for 120 minutes at 25C. […] Membranes are filtered and washed, the filters are then counted to determine [125I]-Neurokinin A specifically bound. […]", "values": [{"molecule": "O=C(/C=C/c1ccc(O)cc1)CC(=O)/C=C/c1ccc(O)cc1", "AC50": "1080 nM (active)"}]}]}
